High-throughput results as filed in PubChem.
Most compounds without a hit are left out; they make up all but 5.6% or so of the library.
PKM2 act: PKM2 (human) enzyme activation; Potency, µM (titrated, usually from 57.5 µM), usual class: activators; actives 0.34% (n = 260,000); P14618; purified PKM2, Kinase-Glo ATP luminescence, activation; response scale: 0% is enzyme alone, no compound; also: nearly all actives have a fitted effect of over 55% in size
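hPK-M2, >95% pure; 0.1 mM ADP / 0.5 mM PEP final; imidazole pH7.2 buffer w/ 7 mM MgCl2, 50 mM KCl; 1 h RT; Kinase-Glo lum. Intermediate enzyme activity for dual inhibitor/activator qHTS.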
RORg inh: inhibitors of mouse ROR gamma transcriptional activity; actives 5.4% (n = 310,000); Drosophila S2 Gal4-RORgamma UAS-luciferase reporter, 20 h; Potency, µM (doses to about 53.6 µM), actives largely listed as inhibitors; also: nearly all actives have a fitted effect of over 60% in size
Target sequence (P51450 whole entry, looked up, the tested form may be a part): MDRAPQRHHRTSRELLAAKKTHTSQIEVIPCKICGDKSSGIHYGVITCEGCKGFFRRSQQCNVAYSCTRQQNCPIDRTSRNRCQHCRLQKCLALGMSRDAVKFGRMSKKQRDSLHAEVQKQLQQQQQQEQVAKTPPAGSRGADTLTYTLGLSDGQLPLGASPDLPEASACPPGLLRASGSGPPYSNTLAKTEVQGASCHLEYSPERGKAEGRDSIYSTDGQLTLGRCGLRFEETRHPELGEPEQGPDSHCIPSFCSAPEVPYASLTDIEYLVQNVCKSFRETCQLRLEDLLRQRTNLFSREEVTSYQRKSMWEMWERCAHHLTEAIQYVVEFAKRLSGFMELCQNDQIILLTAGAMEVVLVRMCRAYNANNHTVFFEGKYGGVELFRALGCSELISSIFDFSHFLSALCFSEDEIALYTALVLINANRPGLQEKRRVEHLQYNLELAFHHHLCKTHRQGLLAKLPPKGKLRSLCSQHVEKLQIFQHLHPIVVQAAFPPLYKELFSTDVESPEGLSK
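Drosophila S2 cells stably expressing Gal4-DBD/mouse RORγ fusion under metallothionein promoter plus UAS-luciferase; compound 1 h, then 700 uM CuSO4 induction for 20 h at ambient temperature; inhibition read as reduced luminescence.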
Six1-Eya2 blk: Six1/Eya2 interaction inhibition | Q15475+O00167 | AlphaScreen GST-Six1/His-Eya2 binding, biochemical; stronger effect = lower value | activity change, % (test concentration not listed) | actives 0.56% (n = 360,000) | AID 651725; in the data active = activity change below about -65%; inconclusive = mostly about -30% to -63%
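GST-Six1 + His-Eya2 (5X stock: 250/500 nM); Tris pH 8.0, 300 mM NaCl, 0.05% BSA, 0.02% Tween 20; GSH donor/Ni acceptor beads; 1 h 37 °C dark; AlphaScreen readout.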
VP16 counter: inhibits Gal4-VP16 luciferase reporter, ROR gamma counter-screen; actives 3.5% (n = 310,000); Drosophila S2 Gal4-VP16 UAS-luciferase, luminescence, 20 h; Potency, µM (highest dose often 53.6 µM), usual class: inhibitors;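 also: Gal4-VP16 expression switched on by copper sulfate through the metallothionein promoter; nearly all actives have a fitted effect of over 50% in size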
CtBP-E1A inh: inhibitors of CtBP/E1A interaction; activity change, % (concentration not given with the values); actives 0.49% (n = 340,000); AID 651724; AlphaScreen GST-E1A/His-CtBP binding, 1536-well; stronger effect = lower value; in the data active = activity change below about -65%; inconclusive = mostly about -30% to -63%
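Protein mix (5X: 125 nM each GST-E1A, His-CtBP) was incubated with pinned compound 2 h at 37 deg C in dark, in 50 mM Tris pH 8.0 buffer with 300 mM NaCl. Glutathione donor and nickel acceptor beads followed; AlphaScreen signal read after 1 h.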
Of the large screens only hits and unclear results are named; the others gave an inactive call. Unless noted, calls follow the shape of the dose curve; as a rule, active = well fitted curve in the direction sought with a large enough effect; inconclusive = small, poorly fitted or top-dose-only effect, or another doubt; inactive = no such curve, though single readings can be large; an effect the other way counts as inactive or inconclusive.

O=C(Cn1ncc2c([nH]c3ccccc32)c1=O)N1CCN(c2ccccn2)CC1	none (no result: PKM2 act)
CCOc1ccc(C(=O)N/N=C(/C)C2C(=O)c3ccccc3C2=O)cc1	RORg inh 1.1µM, VP16 counter 2.8µM
Cc1ccc(-c2nnnn2-c2ccc(C)cc2)cc1	none
O=C(Nc1nc2ccccc2[nH]1)c1cccc(Cl)c1	RORg inh 4µM, VP16 counter 4.5µM (no result: CtBP-E1A inh)
CC(=O)NCCNc1ncncc1-c1ccc(N(C)C)cc1	RORg inh inconclusive (no result: PKM2 act, Six1-Eya2 blk, CtBP-E1A inh)
CCOc1cc(/C=N/NC(=O)C(O)(c2ccccc2)c2ccccc2)ccc1OC(=O)c1ccco1	none (no result: PKM2 act, RORg inh, VP16 counter)
Cc1nnc(SCC(=O)NC(=O)Nc2ccc3c(c2)OCCO3)n1N	none
O=C1CN(S(=O)(=O)c2cccc(Br)c2)CCN1	none (no result: PKM2 act, RORg inh, VP16 counter)
Cc1cccnc1N(C(=O)Nc1cccc(Cl)c1)C1=NCC(C)(C)S1	RORg inh 11µM
S=c1[nH]nc(-c2cccnc2)n1Cc1ccccc1	RORg inh inconclusive, VP16 counter inconclusive
Cc1ccc2nc(N/N=C/c3ccco3)cc(C)c2c1	RORg inh 6.3µM, VP16 counter inconclusive
CC(=O)Oc1cc(C(=O)OCC(=O)NC23CC4CC(CC(C4)C2)C3)cc(OC(C)=O)c1OC(C)=O	none (no result: PKM2 act, RORg inh, VP16 counter)
C/C(=N\NC(=O)c1ccncc1)c1cc2ccccc2o1	RORg inh inconclusive
COc1cc(OC)c(C2C=CC(=O)CC2)c(OC)c1 (stereo not drawn)	none (no result: PKM2 act, RORg inh, VP16 counter)
CCCC(C(=O)Nc1cccc(S(=O)(=O)N2CCCC2)c1)c1ccccc1 (stereo not drawn)	none (no result: PKM2 act, RORg inh, VP16 counter)
COC(=O)c1cccc(/C=N/NC(N)=S)c1O	RORg inh 2µM, Six1-Eya2 blk -66, VP16 counter 7.1µM (no result: CtBP-E1A inh)
Cc1cc(Cl)ccc1OCc1n[nH]c(=S)n1C1CCCCC1	RORg inh 0.794µM, VP16 counter 2.51µM
Cc1cc(NC(=O)CSc2cn(CC(=O)N(C(C)C)C(C)C)c3ccccc23)no1	none (no result: PKM2 act)
COC(=O)Cn1c(CN2CCN(c3ccc(F)cc3)CC2)nc2c1c(=O)n(C)c(=O)n2C	VP16 counter 2.8µM
CC(C)Cc1cc(C(=O)Nc2ccccc2)c2ccccc2n1	none
Cc1ccc(CSc2nnc(SCC(=O)N/N=C/c3c[nH]c4ccccc34)s2)cc1	PKM2 act 25µM, VP16 counter inconclusive
CSc1ncnc2c1ncn2CCCNCC(c1ccccc1)c1ccccc1	none (no result: PKM2 act, RORg inh, VP16 counter)
CO[C@@H]1COC(=O)CCC[C@@H](C)[C@H](OC)COC(=O)[C@H](Cc2ccccc2)NC(=O)C/C=C\[C@H]1C	none (no result: PKM2 act, Six1-Eya2 blk, CtBP-E1A inh)
CCn1nnc(NC(=O)COc2ccc([N+](=O)[O-])cc2)n1	none
CC12CCC(C/C1=N\N=C1\NC(=O)/C(=C\c3cccc(Br)c3)S1)C2(C)C (stereo not drawn)	RORg inh 10µM, VP16 counter 11µM
Cc1ccc(-c2cc(C(=O)NC3=NCCS3)c3cc(Br)ccc3n2)o1	RORg inh 7.9µM, VP16 counter 14µM (no result: Six1-Eya2 blk, CtBP-E1A inh)
Cc1cc2cc(CCNC(=O)CCc3ccccc3)c(=O)[nH]c2cc1C	none
CC1=C(CC/C(C)=N/NC(N)=S)C(C)(C)CCC1	RORg inh 1.8µM, VP16 counter 2.8µM
O=C(NCCc1ccc(Cl)cc1)c1cc(-c2ccncc2)nc2ccccc12	none
Cc1ccc([N+](=O)[O-])cc1NCC(=O)NN	none
CCOC(=O)c1cnn(-c2cc(C)c3ccccc3n2)c1N	RORg inh 0.11µM, VP16 counter inconclusive
CC(C)(C)NC(=S)NCCc1ccccc1	RORg inh 6.31µM, VP16 counter 7.08µM
O=C(NCCc1cscn1)C1CCC(=O)N(Cc2ccc(Cl)cc2)C1 (stereo not drawn)	RORg inh 20µM, VP16 counter inconclusive
Cc1ccc(C(=O)Nc2ncc([N+](=O)[O-])s2)cc1	RORg inh 0.89µM, VP16 counter 2µM
Fc1ccc2nc(Nc3ccccc3)sc2c1	none
CC(C)c1ccc(N(CC(=O)NC2CCCCC2)C(=O)CCC(=O)Nc2ccccn2)cc1	none
O=C(O)COc1ccc(Br)cc1/C=N\Nc1ccccn1	RORg inh 2.24µM
CCCn1c(COc2ccccc2OC)nc2ccccc21	PKM2 act 16µM, RORg inh 10µM, VP16 counter inconclusive
COc1ccccc1NC(=O)Cc1csc(NC(=S)Nc2ccccc2)n1	RORg inh 1.1µM, VP16 counter 3.2µM
COc1cccc(/C=N/NC(=S)NC2CC3CCC2C3)c1OC (stereo not drawn)	RORg inh 1.58µM, VP16 counter 2.82µM (no result: CtBP-E1A inh)
Cc1ccc2nc(CN(C)C(=O)[C@H]3O[C@@H](n4ccc(N)nc4=O)[C@H](O)[C@@H]3O)[nH]c2c1	none (no result: PKM2 act, RORg inh, VP16 counter)
CCNc1ncc2nc(-c3ccc(Cl)cc3)c(=O)n(CCC#N)c2n1	none (no result: PKM2 act, Six1-Eya2 blk, CtBP-E1A inh)
CN(c1ccccc1)S(=O)(=O)c1ccc(Cl)c(C(=O)OCC(=O)c2c(N)n(C)c(=O)n(C)c2=O)c1	none (no result: PKM2 act, RORg inh, VP16 counter)
O=C(CSC1=NNC(c2ccccn2)S1)Nc1cccc(Cl)c1 (stereo not drawn)	RORg inh 3.55µM, Six1-Eya2 blk -89.2, VP16 counter 12.6µM, CtBP-E1A inh -96.0
CC(=O)c1ccc(NC(=S)N(CCCN(C)C)Cc2ccccc2)cc1	none
C=CCc1cccc(/C=N/NC(=O)C(C)Nc2cccc(C)c2)c1O (stereo not drawn)	RORg inh 0.0398µM, VP16 counter 2.51µM
COCCn1c(=S)[nH]c2sc3c(c2c1=O)CCC(C)C3 (stereo not drawn)	RORg inh 1.1µM, VP16 counter 1.3µM
C/C(=N/NC(N)=S)c1ccc(Br)s1	RORg inh 1.1µM, VP16 counter 5µM
CC(=O)Nc1ccn(C2CC3OCC(NC(=O)C(Cc4ccccc4)NC(=O)OC(C)(C)C)C3O2)c(=O)n1 (stereo not drawn)	none (no result: PKM2 act, Six1-Eya2 blk, CtBP-E1A inh)
COc1ccc(C(=O)Oc2ccc(/C=N/O)cc2)cc1	RORg inh 11µM, VP16 counter 11µM
COCCNc1nc2c(c(=O)n(C)c(=O)n2C)n1Cc1cccc(C(F)(F)F)c1	VP16 counter 3.2µM
Cc1ccc(C)c(SCC(=O)c2ccc[nH]2)c1	none
C/C(=N\NC(=O)c1cccc([N+](=O)[O-])c1)c1ccncc1	none
S=C(NCCc1ccccc1)NN=C1CCCCCC1	none
CCCc1nc2sc3c(c2c(=O)[nH]1)CCCC3	none
O=C1NN=COc2ccccc21	RORg inh 12.6µM
COc1ccc(CNc2nc(-c3ccccc3OC)nc3ccccc23)c(OC)c1	RORg inh 12.6µM, VP16 counter inconclusive (no result: PKM2 act, Six1-Eya2 blk, CtBP-E1A inh)
Cc1noc(C)c1-c1ccc2ncnc(NCc3ccc(C(F)(F)F)o3)c2c1	RORg inh inconclusive (no result: PKM2 act, Six1-Eya2 blk, CtBP-E1A inh)
Cc1cc(C(=O)NNS(=O)(=O)c2ccc(C(C)(C)C)cc2)nn1C(C)(C)C	none (no result: CtBP-E1A inh)
Cc1ccc(-c2cc(C(=O)Nc3ccccc3C)c3ccccc3n2)o1	PKM2 act inconclusive, RORg inh inconclusive, VP16 counter 13µM
Cc1cc(-c2ccccc2)n2ncnc2n1	none
CCCCOc1ccc(-c2n[nH]c(=S)n2Cc2ccccc2)cc1	RORg inh 1.6µM, VP16 counter inconclusive (no result: PKM2 act)
